L3MBTL1 block: L3MBTL1 (human) inhibition; Q9Y468; AlphaScreen L3MBTL1–H3K9me1 peptide binding; Potency, µM (titrated, usually from 57.1 µM), actives largely listed as inhibitors; 0.66% of 230,000 active; AID 485360; also: nearly all actives have a fitted effect of over 60% in size
Target sequence (Q9Y468 whole entry, looked up): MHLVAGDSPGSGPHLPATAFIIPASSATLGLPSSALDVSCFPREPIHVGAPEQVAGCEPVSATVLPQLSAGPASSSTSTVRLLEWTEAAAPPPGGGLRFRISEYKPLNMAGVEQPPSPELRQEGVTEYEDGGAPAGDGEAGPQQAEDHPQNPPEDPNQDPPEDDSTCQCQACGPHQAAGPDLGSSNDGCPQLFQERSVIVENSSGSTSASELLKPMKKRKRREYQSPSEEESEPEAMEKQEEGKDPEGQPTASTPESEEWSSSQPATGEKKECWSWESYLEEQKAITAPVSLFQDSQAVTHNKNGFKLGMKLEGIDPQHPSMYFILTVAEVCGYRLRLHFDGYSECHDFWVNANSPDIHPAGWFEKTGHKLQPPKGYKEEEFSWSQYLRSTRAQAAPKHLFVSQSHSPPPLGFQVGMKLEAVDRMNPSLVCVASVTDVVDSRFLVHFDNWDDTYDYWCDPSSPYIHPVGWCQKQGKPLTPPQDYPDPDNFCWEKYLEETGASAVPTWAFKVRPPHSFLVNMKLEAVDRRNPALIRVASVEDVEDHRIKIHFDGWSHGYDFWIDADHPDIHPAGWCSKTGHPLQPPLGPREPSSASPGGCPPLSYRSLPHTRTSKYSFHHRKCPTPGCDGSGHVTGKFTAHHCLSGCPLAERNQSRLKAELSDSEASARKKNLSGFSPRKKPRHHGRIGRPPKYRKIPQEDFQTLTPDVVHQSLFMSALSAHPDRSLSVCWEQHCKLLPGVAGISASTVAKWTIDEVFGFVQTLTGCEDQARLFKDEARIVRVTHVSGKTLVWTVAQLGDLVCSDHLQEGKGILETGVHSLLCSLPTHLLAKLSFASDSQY
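AlphaScreen assay: L3MBTL1 (50 nM final) was preincubated 30 min at room temperature with biotinylated H3(1-15)K9me1 peptide (75 nM final), then 30 min with library compounds; streptavidin donor and nickel chelate acceptor beads (10 ug/mL final) added, 30 min dark.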
Eya2 phos inh: inhibitors of human Eya2 phosphatase activity; O00167; recombinant Eya2, OMFP fluorescence dephosphorylation (OMFP is methylfluorescein phosphate); Potency, µM (top dose mostly 76.9 µM), usual class: inhibitors; 0.006% of 330,000 active
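Eya2 protein (added as 0.2 uM solution) was preincubated with compound for 10 min at ambient temperature in 50 mM HEPES pH 7.5, 50 mM NaCl, 5 uM MgCl2, 0.05% BSA, 1 mM DTT. OMFP (added at 50 uM) then reacted 10 min; fluorescence read at 485/525 nm.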
CBFb RUNX1 block: blocks binding between human CBF-beta and RUNX1. AlphaScreen CBFb-His/RUNX1-biotin binding, biochemical. Potency, µM (titrated, usually from 59.8 µM), hits mostly inhibitors. 230,000 tested, under 10 active
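Interaction loss through any mechanism counts as activity. Pre-formed complex of His-CBF-beta and biotin-RUNX1 (30 nM apiece) is incubated with compound 15 min, then with 50 ng nickel and 50 ng streptavidin beads for 90 min before AlphaScreen detection.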
MBNL1-CUG inh: MBNL1-poly(CUG) RNA binding inhibition; Q9NR56; TR-FRET MBNL1-His/biotin-(CUG)12 binding, 665/545 ratio; Potency, µM (titrated, usually from 57.5 µM), actives largely listed as inhibitors; 0.036% of 280,000 active; AID 2675; active = well fitted inhibition curve with a large enough effect in the signal ratio, with a control signal flat, not every such curve was filed as active; inconclusive = small, poorly fitted or top-dose-only effect, or effect the other way, or a change in a side signal; inactive = no such curve, though single readings can be large or run the other way; the % refers to the signal ratio
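Compounds (final 92 nM to 58 uM) are added to His-tagged MBNL1 and biotin-(CUG)12, then terbium anti-His antibody and streptavidin-XL665 (5 nM final). After 60 min at room temperature, the 665/545 nm ratio is read.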
Six1-Eya2 inh: blocks human Six1 binding to Eya2 | activity change, % (test concentration not listed) | Q15475+O00167 | AlphaScreen GST-Six1/His-Eya2 binding, biochemical; stronger effect = lower value | 0.56% of 360,000 active; in the data active = activity change below about -65%; inconclusive = mostly about -30% to -63%
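Compounds are tested against tagged Six1 and Eya2 proteins bridged by glutathione donor and nickel acceptor beads; after a one-hour incubation at 37 °C without light, AlphaScreen emission is recorded.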
CtBP-E1A inh: inhibitors of CtBP/E1A interaction; AlphaScreen GST-E1A/His-CtBP binding, 1536-well; stronger effect = lower value; activity change, % (no concentration beside the values); 0.49% of 340,000 active; AID 651724; in the data active = activity change below about -65%; inconclusive = mostly about -30% to -63%
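GST-E1A and His-tagged CtBP (125 nM each as 5X stock) were preincubated with pin-transferred compound for 2 h at 37 °C in the dark, then glutathione donor and nickel acceptor beads were added for 1 h before AlphaScreen reading.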
Numbers stand for hits; 0 = inactive; ? = inconclusive; - = no result shown; [ ] = remark or other dose. Rows were chosen to be rich in hits. Some 0.89% of all compounds tested hit in one or more screens of this group. Unless noted, calls follow the shape of the dose curve; as a rule, active = well fitted curve in the direction sought with a large enough effect; inconclusive = small, poorly fitted or top-dose-only effect, or another doubt; inactive = no such curve, though single readings can be large; an effect the other way counts as inactive or inconclusive.

SMILES	L3MBTL1 block	Eya2 phos inh	CBFb RUNX1 block	MBNL1-CUG inh	Six1-Eya2 inh	CtBP-E1A inh
Cc1cc(C)n(CCC(=O)N/N=C/c2c(O)ccc3ccccc23)n1	-	0	0	0	-88.8	-
O=C(CN1CCCC1)Nc1c(Cl)cccc1Cl	0	0	-	0	0	0
CN(O)/C=c1/ccc2c(n1)C(=O)C=CC=2	20µM	0	-	?	-93	-96
CCCC1Cc2[nH]c(=O)c(C#N)cc2CO1 (stereo not drawn)	-	0	0	0	0	-70
c1ccc(-c2nn[nH]n2)nc1	-	0	0	0	-87	-72
O=S(=O)(Nc1cccc(-c2cn3cccnc3n2)c1)c1ccccc1	0	0	0	-	-83.4	0
Cc1csc(N/N=C/c2ccccc2F)n1	0	0	-	0	0	0
CC(=O)Nc1ccc(S(=O)(=O)N2C3CCCC2CC(NC(=O)C2CCCCC2)C3)cc1 (stereo not drawn)	0	0	0	0	-67	0
c1coc(-c2cnc3ccccc3n2)c1	-	-	-	-	0	0
Cc1ccccc1-c1nn[nH]n1	-	0	0	0	0	0
CC(=O)NC(c1cc(Cl)c2cccnc2c1O)C(C)C (stereo not drawn)	0	0	-	-	-	-
CCS(=O)(=O)NCC(c1cccnc1)N1CCN(c2ccc(OC)cc2)CC1 (stereo not drawn)	-	0	0	0	0	-75
O=C(NN=Cc1c(O)ccc2ccccc12)C1CC1	-	-	-	-	?	-68.6
Cc1cc(Cl)ccc1NC(=O)CN(C)C1=NS(=O)(=O)c2ccccc21	0	0	-	-	0	0
O=C(Nc1ccc2c(c1)CCC2)c1ncoc1-c1ccccc1F	-	0	-	0	0	0
CCN(CC)S(=O)(=O)c1cccc(C(=O)N/N=C/c2ccc(O)c(O)c2O)c1	?	0	?	0	-90.7	-93.5
Cc1cc(C)n2c(NC3CCCCC3)c(-c3ccccn3)nc2n1	-	-	-	-	-78	?
Cc1c(/C=N\NC(=O)C2COc3ccccc3O2)c2ccccc2n1C (stereo not drawn)	0	0	0	0	0	0
CCN(CC)C(=O)C1=C(C)N(CCCOC)C(=O)C(CC(=O)NCCN2CCOCC2)C1 (stereo not drawn)	-	-	-	-	0	0
O=C(N/N=C/c1cc(Br)c(O)c(Br)c1O)c1ccc2c(c1)OCCO2	-	0	-	0	-85	-97
Cc1c(/C=N/NC(=O)COc2ccccc2[N+](=O)[O-])c2ccccc2n1C	0	0	0	-	0	-
Cn1c(=O)c2cc(S(=O)(=O)NCCC(=O)NCc3ccccc3Cl)ccc2n(C)c1=O	0	0	0	0	-69	-81
CC1=C(C(=O)Nc2cc(C(=O)N3CCN(c4ccc(Cl)cc4)CC3)ccc2C)SCCO1	-	-	-	-	0	0
O=C(CNC(=O)c1ccccc1)OC(C(=O)O)c1ccc(F)cc1 (stereo not drawn)	-	-	-	-	0	0
CN(C)c1ccc(C(=O)OCC(=O)Nc2ccc(N3CCOCC3)cc2)cc1	0	0	0	0	0	-
SMILES	L3MBTL1 block	Eya2 phos inh	CBFb RUNX1 block	MBNL1-CUG inh	Six1-Eya2 inh	CtBP-E1A inh
CC(=O)c1cccc(OCc2cc(C(=O)NCCC3=CCCCC3)no2)c1	-	0	-	0	0	0
CN(C)c1ccc(C(c2ccc(N(C)C)cc2)c2ccc([N+](=O)[O-])cc2)cc1	28µM	0	-	0	-83	?
C/C(=N\NC(=O)c1c[nH]c2ccccc12)c1ccccn1	8.91µM	0	?	0	-92.7	-93.4
CC(Oc1ccc(F)cc1)C(=O)Nc1nc(-c2ccccn2)cs1 (stereo not drawn)	?	0	-	-	0	-79
CCCCn1c(OC(=S)N(CC)CC)cc(C)nc1=S	-	-	-	-	0	0
Cc1nc(N)sc1-c1csc(Nc2ncccn2)n1	0	0	?	0	?	0
COCCn1c(SCc2nc3sc(C(=O)OC)c(C)c3c(=O)[nH]2)nc2ccccc21	0	0	0	0	0	0
Cc1cc(F)c(F)c(C(=O)N2CCOCC2)c1Cl	0	0	0	0	-92	0

High-throughput results as filed in PubChem.
